In PubChem BioAssay (EPA / NIEHS):
Active and inactive are the calls of the source. How the source made its calls: active means hit-call score of the fitted dose curve at least 0.9, where 1 is the maximum; inactive means score below 0.9.

These molecules were tested on TIMP1, TIMP1 (gene 7076) (assay: LTEA_HepaRG_TIMP1: Life Technologies and Expression Analysis (LTEA) Assay for TIMP1 using HepaRG (AID 2283534;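 on outcome: TaqMan qRT-PCR signal normalized to ACTB GAPDH and POLR2A housekeeping genes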)). Settings: mRNA level, 48 h; actives raise or lower the signal.
Method: LTEA_HepaRG is a cell based, multiplexed-readout assay that uses HepaRG, a human liver cell line, with measurements taken at 48 hours after chemical dosing on a 96-well plate.LTEA_HepaRG_TIMP1 is one of 102 assay component(s) measured in the LTEA HepaRG cell culture assay. It is a marker of Cell proliferation, survival, death.Data from the assay component LTEA_HepaRG_TIMP1 was analyzed into 1 endpoint. This assay endpoint, LTEA_HepaRG_TIMP1, was analyzed with bidirectional fitting relative to DMSO as the negative control and baseline of activity. Using a type of inducible reporter, measures of mRNA induction for gain or loss-of-signal activity can be used to understand regulation of transcription factor activity. To generalize the intended target to other relatable targets, this assay endpoint is annotated to the protease inhibitor intended target family, where the subfamily is metalloproteinase inhibitor.
A total of 1060 chemcials from the ToxCast library were tested in eight-point concentration-response experiments. Cell culture and cytotoxicity assays were conducted at Thermo Fisher Scientific's Custom Services facility (Madison, WI). A single lot of human HepaRG cells (Thermo Fisher Scientific, Frederick, MD) was used for the cell culture experiments. 96-well format collagen type I coated plates of human HepaRG cells were prepared using established methods. Briefly, cryopreserved HepaRG cells were thawed, plated at a density of approximately 100,000 cells/well in HepaRG Thaw, Plate, and General Purpose media (HPRG770, Thermo Fisher Scientific), and incubated for 48 hours. 0.5% DMSO was selected as vehicle control to balance the requisite need of DMSO in HepaRG cultures to maintain differentiation (for example, baseline metabolism, proportions of hepatocytes vs. cholangiocytes), while enabling further hepatic receptor pathway activation (for example, PXR and CAR) in response to chemical exposure. 48 hours after plating, the culture medium was replaced with HepaRG Serum-Free Incudtion Media. Cells were exposed to each test chemical in duplicate and maintained in CO2 incubators for another 48 hours. Chemical plates were thawed to room temperature and 200x concentrations of treatment groups were prepared. 8-point conentration-reponse curves were made with the highest exposure at 100 uM, followed by half-log dilutions, all in 0.5% DMSO. Each test plate contained variouse controls, induction positive controls (1mM phenobarbital), cytotoxicity positive controls ([…] aflatoxin B1), vehicle controls (0.5% DMSO), and total lysis controls (0.5% DMSO). Cell morphology images were taken using an Essen IncuCyte FLR automated microscope, with six 96-well plates imaged in about 24 minutes. Images were captured and exported and JPEG files. Spent culture media was transfered to black-well plates for the LDH assay, and remaining media was sorted at -80 C for later use. Cells were treated with RLT buffer and frozen until shipped for gene expression analysis. Total RNA was isolated from the cell suspension in 75 uL of Buffer RLT (Qiagen, Germantown, MD 20874) by Quintiles/Expression Analysis (Durham, NC) using a custom isolation procedure. Total RNA from each plate well was transferred to a preamplification plate. Fluidigm's 96.96 Dynamic ArrayTM (Fluidigm, Amsterdam, the Netherlands) technology was used for gene expression analyses by quantitative reverse transcription polymerase chain reaction (qRT-PCR, performed by Quintiles/Expression Analysis, Durham, NC)89. Standard TaqManTM Assays (Applied Biosystems/ThermoFisher Scientific, Foster City, CA) were used to assess the expression of 93 genes selected based on their selectivity and sensitivity to important hepatic receptors known to be modulated by environmental chemicals; importance in human hepatocyte functionality; and hepatotoxicity. […]

Structure (SMILES) | outcome | AC50
CC[C@H](C)C(=O)O[C@H]1C[C@@H](C)C=C2C=C[C@H](C)[C@H](CC[C@@H]3C[C@@H](O)CC(=O)O3)[C@H]21 | inactive | –
O=P(OC(CCl)CCl)(OC(CCl)CCl)OC(CCl)CCl | inactive | –
CC(C)=CCC/C(C)=C\CO | inactive | –
Cn1cnc([N+](=O)[O-])c1Sc1ncnc2nc[nH]c12 | inactive | –
O=C(CCCCCCCCc1cccnc1)N1CCC(C=C(c2ccccc2)c2ccccc2)CC1 | – | 78.7 µM (active)
COc1ccc(/C=C/S(=O)(=O)NC(=O)c2ccc(C)cc2Cl)cc1 | inactive | –
Cc1ccc(S(=O)(=O)O)cc1C | inactive | –
CCOCCOCCOCCO | inactive | –
COc1cccc(-c2ccc(/C=C\CN3CCCCCC3)cc2Cl)c1 | inactive | –
CC(C)(O)c1coc(S(=O)(=O)NC(=O)Nc2c3c(cc4c2CCC4)CCC3)c1 | inactive | –
CC(C)CCCCCCCOC(=O)CCCCC(=O)OCCCCCCCC(C)C | inactive | –
CC(=O)c1ccc2c(c1)[C@H](NC(=O)c1ccc(F)cc1)[C@@H](O)C(C)(C)O2 | inactive | –
CCOC(=O)COc1ccc2c(c1)CC(NCC(O)c1cccc(Cl)c1)CC2 (stereo not given) | inactive | –
CCCN(C1CCN(C(=O)C2CCNCC2)CC1)[C@@H]1CCc2ccc(OC)cc2C1 | inactive | –
CCOCCO | inactive | –
COC(=O)c1ccccc1O | inactive | –
C[C@](N)(Cc1ccc(O)c(O)c1)C(=O)O | inactive | –
CCOC(=O)CC(CC(=O)OCC)(OC(C)=O)C(=O)OCC | inactive | –
C1=CCCC=CCCC=CCC1 | inactive | –
CCNc1ccccc1 | inactive | –

Structure (SMILES) | outcome | AC50
COCCOCCOCCOC | inactive | –
CCN(C(=O)c1cc(C)cc(OC[C@H](C)Nc2ccncc2)c1)C(C)C | inactive | –
NC(=O)NO | inactive | –
Cn1c(=O)cc(Oc2ccc(F)cc2F)c2cnc(NCC(C)(C)O)nc21 | inactive | –
Clc1nc(Cl)c(Cl)c(Cl)c1Cl | inactive | –
CCCCCCCCCCCCCCCO | inactive | –
CNCc1ccc(NC(=O)c2c[nH]c3c2C(=O)CCC3)cc1 | inactive | –
O=C(O)CC(O)C(=O)O (stereo not given) | inactive | –
CC(C)CC(C)(O)C#CC(C)(O)CC(C)C (stereo not given) | inactive | –
CCOc1cccc(-n2cc(C(=O)N3CCN(c4cc(C(=O)O)c5ccccc5c4)CC3)nc2-c2ccc(C)cc2)c1 | inactive | –
O=C(O)CCN(C1(C(=O)NO)CCCC1)S(=O)(=O)c1ccc(Oc2ccc(F)cc2)cc1 | inactive | –
Cc1ccc(N)cc1O | inactive | –
Nc1nc2ncc(CNc3ccc(C(=O)N[C@@H](CCC(=O)O)C(=O)O)cc3)nc2c(=O)[nH]1 | inactive | –
O=c1[nH]c2ccc(S(=O)CCN3CCC(Cc4ccc(F)cc4)CC3)cc2o1 (stereo not given) | inactive | –
CC(C)CCCCCCOC(=O)c1ccc(C(=O)OCCCCCCC(C)C)c(C(=O)OCCCCCCC(C)C)c1 | inactive | –
O=C(O)c1cccc(N(Cc2cccnc2)c2ccc(OC(F)F)c(OC(F)F)c2)c1 | inactive | –
CN(C)c1ccc(N=NS(=O)(=O)O)cc1 | inactive | –
O=C(OC[C@H]1O[C@@H](OC(=O)c2cc(O)c(O)c(OC(=O)c3cc(O)c(O)c(O)c3)c2)[C@H](OC(=O)c2cc(O)c(O)c(OC(=O)c3cc(O)c(O)c(O)c3)c2)[C@@H](OC(=O)c2cc(O)c(O)c(OC(=O)c3cc(O)c(O)c(O)c3)c2)[C@@H]1OC(=O)c1cc(O)c(O)c(OC(=O)c2cc(O)c(O)c(O)c2)c1)c1cc(O)c(O)c(OC(=O)c2cc(O)c(O)c(O)c2)c1 | – | 15.2 µM (active)
COCCOc1cc2cc(C(=O)NC3CCN(C(C)C)CC3)n(CC(=O)Nc3ccc(Cl)cn3)c2cn1 | – | 18.2 µM (active)
CCn1nc(Cc2ccccc2)cc1C1CCN(C[C@H]2C[C@H](N(C)[C@@H](C(=O)O)C(C)C)C[C@@H]2c2cccc(F)c2)CC1 | inactive | –
